Drawing on PubChem BioAssay (NCI), this text covers growth for 40 compounds.

Molecules are shown by their SMILES. Compounds without any hit were thinned out: in the full panel of roughly 83,000, 20% have a hit.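 Step 1: grow cells in 96-well plates. Step 2: add test compound at a single concentration. Step 3: incubate 48 h. Step 4: record percent growth.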 A number with no mark means an inactive call. The source made the active and inactive calls.

This assay has as its system HT29 colon. In words: NCI-60 one-dose screen, 48 h (100 = growth as untreated, 0 = no growth, -100 = all killed). As to conditions: 10 µM unless noted. The procedure:
Growth inhibition of the HT29 human tumor cell line is measured as a screen for anti-cancer activity. Cells are grown in 96 well plates and exposed to the test compound for 48 hours. Compounds are tested at a single concentration, which is 10^-5 M for most compounds. The reported endpoint is percent growth (GI% or GIPRCNT), where numbers from 0 - 100% represent growth inhibition, and numbers from -100% - 0 represent cell death. For example, a value of 40 represents 60% growth inhibition. A value of 0 means no net growth occurred over the course of the experiment. A value of -40 indicates 40% of cells at the beginning of the experiment died by the end of the experiment. A value of -100 means all cells are dead at the end of the experiment.
NCI-60 Human Tumor Cell Lines Screen was performed using the standard one-dose NCI protocol, which is described in more detail at https://dtp.cancer.gov/discovery_development/nci-60/default.htm.
Compounds with GIPRCNT values below 10 were considered active. Activity score was based on GIPRCNT using the following formula: […]
Score is 0 for GIPRCNT values of 100 or above, 50 for GIPRCNT values of 0, and 100 for GIPRCNT values of -100.
Turning to `O=C(NCc1cccnc1)c1cc(-c2csc3c(=O)cc(N4CCOCC4)oc23)cc2c1OCCO2`, the growth was 18%.

`O=C1/C(=C/c2ccccc2[N+](=O)[O-])COc2ccc(O)c(O)c21`: the growth was 5.22% (active).

`CC(=O)c1sc(-c2ccccc2)cc1N`: the growth is 88.7%.

For the compound `CCNCCNc1cc(-c2ccc(C(F)(F)F)cc2)c(C#N)c2nc3cc(Cl)c(Cl)cc3n12`, the growth is -85.5% (active).

Take `CCOC(=O)c1nnn(C(Cc2ccccc2Cl)C(=O)OCC)c1C` (stereo not given): the growth was 86.8%.

In the case of `Cc1nc(C)c(-c2nn3c(-c4cccc(F)c4)nnc3s2)s1`, the growth was 86.6%.

In the case of `CC(C)(O)c1cccc(F)c1`, the growth is 108%.

Consider `CC1(C)CC(=O)c2c(ccc(C(=O)C[C@H](N)CO)c2N)O1`, for which the growth was 2.53% (active).

Turning to `COc1ccc(-n2nnc(C(=O)NCCc3c[nH]c4ccc(F)cc34)c2C)cc1`, the growth is 86.4%.

In the case of `CC(=O)C(C(C)=O)c1nc2sc3cc(Cl)ccc3n2c(=N)c1C#N`, the growth is 92.4%.

For the compound `Nc1c(-c2nc3ccc(Br)cc3c(=O)[nH]2)nnn1-c1ccccc1`, the growth is 58.8%.

On to `COc1cc(-c2cccc([N+](=O)[O-])c2)c(-c2nc(-c3ccccc3)c(-c3ccccc3)n2C2CC2)cc1OC`, for which the growth was 44.5%.

As to `Cn1cc(Nc2nccc(-c3ccc(N4CCCC4)c(C#N)c3)n2)cn1`, the growth is 20.3%.

On to `CC(=O)Nc1ccc2c(c1)Cc1c(F)cccc1-2`, for which the growth was 111%.

With `C/C(Cc1ccc(Cl)cc1)=C(/c1ccc(Cl)cc1)c1ccc(OCCN(C)C)cc1`, the growth is 8.12% (active).

Take `COc1ccc(N=c2nc3sc4cc(Cl)ccc4n3c(N)c2C#N)cc1`: the growth is 36.1%.

On to `Cc1cc(Cl)nc(N(CCCNc2ccnc3cc(Cl)ccc23)Cc2ccccn2)n1`, for which the growth is 10.2%.

Turning to `O=C1c2ccccc2C2(c3ccc(O)cc3)c3ccccc3Oc3cccc1c32` (stereo not given), the growth was 7.07% (active).

For `N=C(N)c1ccc(-c2ccc(-c3ccc(Cl)cn3)s2)cc1`, the growth is 0.247% (active).

As for `COc1ccc(C2CC(c3ccccc3)=NN2c2nc(C)c(C(C)=O)s2)cc1` (stereo not given), the growth was 102%.

`Cc1ccc(S(=O)(=O)Nc2sccc2-c2nc(-c3ccccc3)no2)cc1`: the growth was 100%.

For `CCCCOC(=O)c1ccc(NC(=O)C(C)N2CCOCC2)cc1` (stereo not given), the growth is 79.5%.

As for `CS(=O)(=O)c1ccc(-c2[nH]c3ccc(F)cc3c2/C=N/O)cc1`, the growth is 93.7%.

On to `CCN(CC)CCNc1ccc(C)c2sc3cc(C)ccc3c(=O)c12`, for which the growth was 1.25% (active).

For `CCO/C=N/C1=C(C#N)C(c2ccc(OC)cc2)c2c(c3ccccc3n(C)c2=O)O1` (stereo not given), the growth was 104%.

For the compound `O=C1Nc2ccccc2/C1=N/N=C/c1ccc(OC2OC(CO)C(O)C(O)C2O)cc1` (stereo not given), the growth was 103%.

For the compound `C=C(CNCCc1ccc(O)cc1)[C@@H]1CC[C@]2(COC3CCCCO3)CC[C@]3(C)[C@H](CC[C@@H]4[C@@]5(C)CCC(N)C(C)(C)[C@@H]5CC[C@]43C)[C@@H]12` (stereo not given in full), the growth is -93.8% (active).

Regarding `CCCCCOC(=O)c1cccc(NC(=O)CN(CC)CC)c1`, the growth was 79.6%.

Take `O=S(=O)(Cc1ccccc1)c1nc2ccccc2s1`: the growth is 25.6%.

As for `CC(C)(C)CC(C)(C)Nc1c(-c2ccc(-c3ccccc3)cc2)nc2cnccn12`, the growth is 30.5%.

Regarding `CCCCCCCCn1cc(C2=C(c3coc4ccc(OC)cc34)C(=O)NC2=O)c2ccccc21`, the growth was 99.3%.

`Cc1nc(Nc2ccc(NC(=S)Nc3ccccc3)cc2)nc2nc(Nc3cccc(Cl)c3)[nH]c(=O)c12`: the growth was 114%.

With `CCN(CC)CCOC(=O)N1c2ccccc2Sc2ccccc21`, the growth was 75.9%.

Consider `O=C1C(Cl)C(c2ccccc2Cl)N1n1cnnc1` (stereo not given), for which the growth is 103%.

In the case of `Cc1c(C(=O)O[C@H]2[C@@H]3[C@H](C)CC[C@H]3[C@]3(C)O[C@@]2(C2CCCCC2)C[C@H]3OC(=O)CO)ccc2ccccc12`, the growth was -4.24% (active).

On to `CS(=O)(=O)c1ccc(N/N=C/c2c(-c3ccc(S(C)(=O)=O)cc3)[nH]c3ccc(F)cc23)cc1`, for which the growth was 21.8%.

As for `COc1ccc(C2CC(c3cnccn3)=NN2)cc1OC` (stereo not given), the growth was 84.9%.

In the case of `Clc1ccc(-c2nc(NCCc3ccccc3)nc3c(NCCc4ccccc4)cnn23)cc1`, the growth is 41.9%.

As for `C#CC[C@H](N)C(=O)O`, the growth was 98.7% [20 µM].

On to `O=[N+]([O-])c1cccc(/C=C/c2ccccn2)c1`, for which the growth is 98%.
